The panel holds about 83,000 compounds, 20% with a hit somewhere; the sample as a whole holds those more often.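 Method: cells in 96-well plates; compound added at one concentration; 48 h incubation; percent growth measured; values under 10 scored active.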 A number with no mark means an inactive call. Active and inactive are the calls of the source.

Common to all, as to experiment: NCI-60 one-dose screen, 48 h (100 = growth as untreated, 0 = no growth, -100 = all killed)
What all share (conditions): 10 µM unless noted

Experiment [1] deals with NCI-H23 lung.
The subject of experiment [2] is NCI-H226 lung.
Experiment [3] has as its system NCI-H322M lung.
For experiment [4], the system named is HOP-62 NSCLC.
Experiment [5] concerns NCI-H460 lung.
Experiment [6] has as its system NCI-H522 lung.
For experiment [7], the system named is A549/ATCC NSCLC.
In experiment [8] the test system is 786-0 renal.
In experiment [9] the test system is COLO 205 colon.
The subject of experiment [10] is DU-145 prostate.
Experiment [11] has as its system K-562 leukemia.
Experiment [12] concerns MALME-3M melanoma.
The subject of experiment [13] is MDA-MB-231 breast.
Experiment [14] relates to RXF 393 renal.
Experiment [15] deals with SF-268 CNS.
The subject of experiment [16] is SF-295 CNS.
Experiment [17] has as its system SF-539 CNS.
For experiment [18], the system named is UACC-257 melanoma.
Experiment [19] relates to M14 melanoma.

As for `Cc1occc1-c1nc2s/c(=C/c3ccc(-c4cc(C(F)(F)F)ccc4Cl)o3)c(=O)n2n1`, the growth in experiment [1] is 104%; in experiment [2] it was 98.1%; in experiment [3], 101%; in [4] it was 116%; in [5] it was 109%; in experiment [6], 98.2%. Moreover, the growth in experiment [7] is 102%; in [8], 103%; in experiment [9], 112%; in experiment [10], 103%; in experiment [11] it was 105%; in [12] it was 98.5%. Moreover, the growth is 104% in experiment [13]; 108% in experiment [14]; 97.2% in [15]; 99.7% in experiment [16]; 103% in experiment [17]; 105% in [18]. In addition, the growth in [19] was 97.1%.
In the case of `CC[C@H](CO)Nc1ccc2ncc(C#Cc3cncc(C(=O)Nc4ccc(CN5CCN(C)CC5)c(C(F)(F)F)c4)c3)n2n1`, the growth in experiment [1] is -80.8% (active); in [2], -25.7% (active); in [3], -16.6% (active); in experiment [4] it was -45% (active); in experiment [5], -93% (active); in experiment [6], -75.8% (active). In addition, the growth in [7] was -0.341% (active); in experiment [8], -97.2% (active); in [9], -92.5% (active); in experiment [10], -94.3% (active); in experiment [11] it was 0.0289% (active); in experiment [12], -81.5% (active). The growth in [13] was -60.6% (active); in experiment [14], -95.7% (active); in experiment [15], -60.5% (active); in [16], -82.1% (active); in [17], -91.5% (active); in experiment [18], -85.9% (active). In addition, the growth in experiment [19] is -95.5% (active).
For `COc1cc2oc(-c3cccc(N)c3)cc(=O)c2c(OC)c1OC`, the growth is 110% in experiment [1]; 99.9% in experiment [2]; 102% in experiment [3]; 115% in experiment [4]; 106% in [5]; 97.4% in experiment [6]. Besides, the growth was 101% in [7]; 94.1% in experiment [8]; 126% in [9]; 108% in [10]; 107% in experiment [11]; 101% in [12]. In addition, the growth in experiment [13] is 100%; in [14], 117%; in experiment [15], 104%; in experiment [16] it was 93.4%; in experiment [17] it was 99.6%; in experiment [18], 119%. For the same compound, the growth in experiment [19] was 111%.
Consider `CCCn1cnc2c(c1=N)C(c1ccc(OC)cc1)c1sc3c(C)cccc3c1O2` (stereo unspecified), for which the growth in [1] was 23.1%; in [2] it was 63.8%; in experiment [3], 45.3%; in experiment [4], 43.6%; in experiment [5] it was 6.21% (active); in [6], -3.75% (active). The growth in experiment [7] is 29.2%; in experiment [8], 31.1%; in experiment [9], 7.69% (active); in [10] it was 19.1%; in experiment [11], 13%; in [12], 57.8%. Moreover, the growth was 27.4% in [13]; -5.55% (active) in experiment [14]; 39% in experiment [15]; -6.82% (active) in experiment [16]; -21.6% (active) in experiment [17]; 86.7% in experiment [18]. The growth in [19] is 2.53% (active).
Take `COC(=O)c1[nH]nc2c1C1(C(=O)c3cccc4cccc1c34)C(C#N)=C(N)O2` (stereo unspecified): the growth is 95% in experiment [1]; 91.8% in [2]; 94.1% in [3]; 97.5% in [4]; 105% in [5]; 100% in experiment [6]. Also, the growth in experiment [7] is 98.2%; in experiment [8], 99.5%; in experiment [9], 110%; in [10], 104%; in experiment [11], 91.2%; in [12], 103%. Further, the growth is 91.4% in experiment [13]; 93.5% in experiment [14]; 84.1% in [15]; 104% in experiment [16]; 101% in experiment [17]; 103% in [18]. In addition, the growth in [19] was 108%.
On to `CCN(CC)c1ccc(NC2=C(Cl)C(=O)c3nc(C)ccc3C2=O)cc1`, for which the growth is -10.3% (active) in experiment [1]; 87.9% in experiment [2]; 109% in experiment [3]; 130% in experiment [4]; 100% in experiment [5]; -44.3% (active) in experiment [6]. Moreover, the growth is 100% in experiment [7]; 60.6% in [8]; 101% in [9]; 87.9% in [10]; 0.916% (active) in experiment [11]; -11.1% (active) in experiment [12]. Also, the growth is -46.5% (active) in experiment [13]; -95.1% (active) in experiment [14]; 90.8% in [15]; 105% in experiment [16]; 102% in experiment [17]; -57.7% (active) in experiment [18]. In addition, the growth in experiment [19] is 40.4%.
Take `Cc1cc(-c2ccc(Cl)cc2)n(Cc2nnc(SCC(=O)Nc3ccc(S(N)(=O)=O)cc3)n2-c2ccc([N+](=O)[O-])cc2)n1`: the growth in experiment [1] was 90.2%; in experiment [2], 85.1%; in experiment [3], 96%; in [4], 104%; in [5], 67.1%; in [6], 90%. Also, the growth was 84.3% in experiment [7]; 109% in experiment [8]; 97% in experiment [9]; 101% in [10]; 64.3% in experiment [11]; 92.9% in [12]. Further, the growth is 93.3% in experiment [13]; 75.9% in experiment [14]; 95.6% in experiment [15]; 73.4% in experiment [16]; 97% in [17]; 98.5% in experiment [18]. In addition, in experiment [19], the growth is 85.5%.
As to `Cc1nn(-c2ccccc2)c2ncnc(N/N=C/c3ccccc3O)c12`, the growth was 14.3% in experiment [1]; 14.8% in experiment [2]; 14.1% in experiment [3]; 10.2% in experiment [4]; 6.19% (active) in [5]; 23.1% in [6]. Moreover, the growth is 11.7% in [7]; 11% in experiment [8]; 10.5% in [9]; 21% in experiment [10]; 15% in experiment [11]; 29.7% in experiment [13]. Besides, the growth was -20.4% (active) in experiment [14]; 8.32% (active) in experiment [15]; 7.98% (active) in [16]; -1.39% (active) in experiment [17]; 9.8% (active) in experiment [18]; 0.329% (active) in experiment [19].

Source of the values: PubChem BioAssay (NCI).
